# OTUD3 block = blocks human OTUD3 ubiquitin-rhodamine cleavage. Q5T2D3. purified OTUD3, Ub-rhodamine fluorescence, 2 h. inhibition, % at 25 µM. hit rate 0.7% among 47,000. AID 1645858
# USP7 inh = human USP7 deubiquitinase inhibition; Q93009; purified USP7, Ub-rhodamine cleavage fluorescence; inhibition, % at 20 µM; hit rate 0.3% among 47,000
# USP8 inh = blocks human USP8 ubiquitin-rhodamine cleavage | hit rate 4.2% among 47,000 | P40818 | purified USP8, Ub-rhodamine cleavage fluorescence, 30 min | AID 1645853 | inhibition, % at 20 µM
# UCHL1 block = inhibitors of human UCHL1 deubiquitinase; hit rate 0.2% among 47,000; purified UCHL1, Ub-rhodamine cleavage fluorescence; inhibition, % at 20 µM; P09936; AID 1645859
# Target sequence (P09936 whole entry, looked up): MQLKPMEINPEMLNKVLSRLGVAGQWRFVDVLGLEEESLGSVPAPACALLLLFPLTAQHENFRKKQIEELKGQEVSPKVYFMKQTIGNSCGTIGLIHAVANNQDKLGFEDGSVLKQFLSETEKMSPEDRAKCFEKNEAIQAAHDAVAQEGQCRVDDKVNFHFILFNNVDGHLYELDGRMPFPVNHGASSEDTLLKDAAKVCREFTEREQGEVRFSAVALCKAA
# USP10 inh = blocks human USP10 ubiquitin-rhodamine cleavage. Q14694. purified USP10, Ub-rhodamine fluorescence, 60 min. inhibition, % at 20 µM. hit rate 1.1% among 47,000
# * hit, by the source's call. Rows were chosen to be rich in hits. Some 4.9% of all compounds tested hit in one or more screens of this group. No stated cut-off is given here; in the data, active means inhibition above about 30%; inactive means the rest.
SMILES,OTUD3 block,USP7 inh,USP8 inh,UCHL1 block,USP10 inh
O=C(Nc1ccc2c(c1)OCO2)c1c2c(nc3ccccc13)CCN(Cc1ccccc1)C2,-157.4,-20.7,-46.0,-27.2,-3.8
Cc1ccc(OC(C)C(=O)Nc2ccc3nsnc3c2)cc1C (stereo not drawn),1.6,-1.4,45.0*,3.0,0.2
O=C(Nc1cccc(Cl)c1)c1ncn2c1CNS(=O)(=O)c1ccccc1-2,11.6,-60.9,22.7,6.1,37.0*
Cc1ccc(Cn2cc(C(=O)Nc3ccccc3C(N)=O)ccc2=O)cc1,22.2,9.6,54.3*,3.4,22.1
COc1ccccc1C1CCNc2ccccc2N1 (stereo not drawn),-9.5,-7.8,-10.6,-5.6,-2.2
CN1[C@@H](CCC(=O)N2CCC(O)CC2)CNC(=O)[C@@H]2[C@H]1CCN2Cc1ccc(O)cc1,19.3,-6.8,65.8*,12.0,-2.8
Cc1nn(-c2ccc(F)cc2)cc1-c1noc(C(=O)NCc2ccccn2)n1,23.4,-16.9,34.5*,2.3,4.5
Cc1ccccc1NC(=O)N1CC[C@@H]2[C@H](CC1)N(CC(C)C)CCS2(=O)=O,8.7,0.4,-14.1,-1.5,-4.0
Cc1c(-c2ccccc2)oc2c(C(=O)OCC(=O)Nc3ccccc3F)cccc2c1=O,13.0,6.6,2.8,-0.2,8.2
CN(C)C(=O)C1(C)CCCN1C(=O)Cn1nnc2ccccc21 (stereo not drawn),1.4,2.7,3.2,-0.6,-0.8
O=C1CC2C3CCC(=O)c4c(O)ccc(c43)C2(O)c2cccc(O)c21 (stereo not drawn),20.5,-26.3,34.6*,16.9,10.4
Cc1nn(-c2ccc(F)cc2)cc1-c1noc(C(=O)NCc2ccco2)n1,4.6,-40.7,5.0,2.7,0.3
CCc1ccc(-c2nc(SCC(=O)c3c(N)n(C4CC4)c(=O)[nH]c3=O)n[nH]2)cc1,-46.3,1.8,36.1*,-3.5,-8.7
Cc1cc(NC(=O)Cn2c(=O)n(CCC(=O)N3CC=C(c4ccccc4)CC3)c(=O)c3ccccc32)n[nH]1,5.4,8.4,68.4*,0.8,22.9
O=c1cc(-c2ccc(O)c(O)c2)oc2cc(O[C@@H]3O[C@H](CO)[C@@H](O)[C@H](O)[C@H]3O)cc(O)c12,97.5*,36.1*,26.8,31.4*,52.0*
COc1ccc(C(=O)Nc2ccc3c(c2)C(=O)N(C)c2ccccc2O3)cc1,0.3,6.1,8.3,4.5,5.1
Cc1ccc(Cl)cc1NC(=O)CSc1ncnc2c1oc1ccccc12,1.3,3.0,4.1,0.1,2.3
O=c1[nH]c2c(cc1CNCCc1ccccc1)c(-c1ccc(F)cc1)nn2-c1ccccc1,-2.7,7.5,65.8*,-4.8,0.7
COc1ccc(-c2csc(N)n2)c2ccccc12,-20.0,-11.0,83.1*,-1.8,-3.3
O=C(Cn1c(=O)n(CCCC(=O)N2CC=C(c3ccccc3)CC2)c(=O)c2ccccc21)NCCC1=CCCCC1,37.4*,0.0,6.0,3.1,12.2
CN1C(=O)OC[C@@H]2CCN(C(=O)NCc3cccnc3)C[C@H]21,-1.0,0.0,2.7,-1.2,-0.6
CC(C)(C)c1nc(SCc2nc(N)nc(Nc3ccccc3)n2)n[nH]1,-10.5,-0.7,-2.2,0.1,-0.5
COc1cccc(N2CCN(c3ccc4nnc(CCC(=O)NC5CCCC5)n4n3)CC2)c1,6.0,0.2,65.4*,4.0,-2.0
CC(C)(C)c1nn(-c2ccccc2)c2[nH]c(=O)c(CNCc3cccnc3)cc12,11.3,-1.5,5.0,1.9,2.5
C=C1CC[C@H]2C(C)(C)CCC[C@]2(C)[C@H]1C[C@]12O[C@H]1[C@@H](O)C(CO)=CC2=O,0.1,13.0,-12.3,2.8,-3.2
SMILES,OTUD3 block,USP7 inh,USP8 inh,UCHL1 block,USP10 inh
O=C(NC1CCCC1)c1cc(-c2ccncc2)n(-c2ccc(F)cc2)n1,12.7,4.6,19.3,3.0,-1.1
COc1ccc(-c2cc(-c3ccccc3)nc(SCC(N)=O)c2C#N)cc1OC,-14.0,19.0,27.5,2.3,22.4
Cc1ccc(NC(=O)Cn2cc(C(=O)c3ccccc3)c(=O)c3cc(C)ccc32)cc1,-0.6,32.1*,83.4*,0.4,44.4*
CCN1CCN(c2ccc(C(=O)O)cc2NS(=O)(=O)c2ccc(C(C)C)cc2)CC1,5.9,-14.8,81.4*,-1.0,1.3
CCS(=O)(=O)N1Cc2ccccc2CC1C(=O)Nc1nc(-c2ccccc2)c(C)s1 (stereo not drawn),-24.0,5.7,46.2*,3.7,0.5
Cc1c(Cl)ccc2c(=O)c3c([nH]c12)CCN(CC(=O)NCc1ccc2c(c1)OCO2)C3,28.7,-163.3,45.7*,-164.9,-14.9
CC(C)(C)NC(=O)c1cccc(NC(=O)CSCc2ccc(Cl)cc2)c1,0.4,2.8,2.3,1.7,1.3
CCn1c(CNC(=O)C2CCC2)nc2c1CN(C(=O)c1cccc(Cl)c1)CC2,5.8,4.0,6.1,1.2,-0.1
COC(=O)Nc1cccn(Cc2c(Cl)cccc2Cl)c1=O,80.6*,-13.3,93.2*,22.0,50.3*
Cc1sc(NC(=O)CN2CCc3ccccc3C2)nc1-c1ccc2c(c1)CCN2C(=O)C1CCCCC1,-26.0,-9.7,76.2*,-2.4,-7.4
O=C(Cc1cccs1)Nc1cc(F)c2nc(N3CCOCC3)ccc2c1,-0.2,3.2,-5.3,5.1,-0.1
COc1ccc(-c2nn(-c3ccccc3)cc2C(=O)OC(C(=O)Nc2cccc(OC)c2)c2ccccc2)cc1 (stereo not drawn),-26.7,-0.2,0.7,0.0,-4.8
CC(C)N1CC[C@@H]2[C@H]1C(=O)NC[C@H](CCC(=O)N1CCN(c3ccccn3)CC1)N2C,15.7,-3.6,61.7*,9.6,0.1
CCOc1ccc(NC(=O)Cn2c(=O)n(CC(=O)NCc3ccc(C)cc3)c(=O)c3sccc32)cc1,20.3,13.5,29.9,5.1,18.1
CC(C)Cn1c(=O)c2nscc2n(CC(=O)NCc2ccccc2)c1=O,1.1,-48.1,39.0*,9.6,-6.6
O=C(Nc1ccccc1Cl)c1ccn(COc2ccccc2F)n1,20.5,9.3,34.5*,1.4,4.9
CCCCCCCCCC(CCCCCCCCCC(=O)O)O[C@H]1O[C@@H](COC(C)=O)[C@H](O)[C@@H](O)[C@H]1OC(=O)CC(=O)O (stereo partly drawn),22.4,0.0,11.2,3.0,68.0*
CC(C)c1ccc(NC(=O)Cn2c(=O)n(Cc3ccncc3)c(=O)c3ncccc32)cc1,-11.6,-1.7,1.0,-0.4,-2.8
COc1ccccc1NC(=O)N1CCc2nc(N3CCCCC3)ncc2C1,-18.9,-8.9,-73.1,-4.3,-5.7
CCOC(=O)N1CCN(C(=O)c2ccc(CNS(=O)(=O)c3ccc(NC(C)=O)cc3)cc2)CC1,9.9,4.8,21.8,1.7,3.3
CCOc1ccc2[nH]c(=O)c(-c3nc4ccc(C)cn4c3NCc3ccccc3)cc2c1,14.0,15.0,14.4,5.4,31.1*
Cc1cc(C)cc(OC(C)C(=O)Nc2ccc3nsnc3c2)c1 (stereo not drawn),2.5,-5.4,24.2,0.7,6.2
O=C(Nc1nc2ccccc2s1)c1cc2ccc3cccnc3c2[nH]1,-0.1,19.9,25.0,4.0,35.2*
N#Cc1ccc(NC(=O)Nc2cccn(Cc3c(F)cccc3Cl)c2=O)cc1,-10.0,-25.5,89.0*,4.6,-3.6
O=C(Cn1c(=O)n(-c2ccc(F)cc2)c2ncccc21)NCc1ccccc1,6.7,5.9,37.2*,1.5,6.7
